# The supplement of paper PMC11577813, “Eurasian spruce bark beetle detects lanierone using a highly expressed specialist odorant receptor, present in several functional sensillum types” (BMC Biology, 2024)
# ± gives the standard deviation of the averaged measurements.
# System: (+)-trans-4-thujanol A-neuron OSN class
# Test: net action potential response of A-neuron (blank-subtracted) (spikes/s (Hz)); higher = stronger excitation
# Conditions: 10 µg on filter paper; neuron: A neuron (large spike amplitude)
# Experimental: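 Single sensillum recordings from antennal olfactory sensilla of live adult Ips typographus. Each compound was 10 µg in paraffin oil on filter paper, delivered as a 0.5 s puff. Net response = spikes in the first 0.5 s of response minus the 0.5 s pre-stimulus count, doubled to give Hz, with blank response subtracted. Values are for the large-spike A-neuron class of each of seven sensillum types that co-house the lanierone B-neuron; N = 1-4 sensilla, averaged.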
row,Compound,net action potential response
1,O=Cc1ccccc1 [Benzaldehyde],-0.5 ± 1.9
2,Cc1ccccc1 [Toluene],0.5 ± 2.5
3,C=CCc1ccc(OC)cc1 [Estragole],1 ± 2
